test system: T1, ARK5; details: concentration: 1 μM, replicates: in singlicate; n = 1
T1 construct: gene NUAK1
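Further: KINOMEscan kinase panel screen.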

Row | Compound | %Inh [%]
1 | Fc1ccc(-c2ncn(C3CCNCC3)c2-c2ccnc(Oc3ccc(-c4ccccc4)cc3)n2)cc1 [SB-245391] | 1
2 | COc1cc(Nc2ncc3c(C)nc(-c4cc5ccccc5[nH]4)n3n2)cc(OC)c1OC [GW869516] | 0
3 | Clc1ccc(-c2nn3ncccc3c2-c2ccnc(Nc3ccc4c(c3)OCCO4)n2)cc1 [GW829116] | 0
4 | c1ccc(-c2cnc3nccnn23)cc1 [AH20685] | 0
5 | O=C(Nc1ccccc1F)NC1CCN(c2ccnc(Nc3ccc(F)cc3)n2)CC1 [GSK1379800] | 0
6 | Cc1occc1-c1ncc(OC[C@@H](N)Cc2c[nH]c3ccccc23)cc1-c1ccc2[nH]nc(C)c2c1.O=C(O)C(F)(F)F [GSK682037] | 0
7 | C[C@@H]1CC[C@@H](C(=O)Nc2ccccc2)CN1c1cc(-c2ccc3c(N)n[nH]c3c2)nc(N)n1 [GSK2286062] | 19
8 | COc1cc(Nc2nccc(-c3c(-c4cccc(NC(=O)c5c(F)cccc5F)c4)nn4ncccc34)n2)cc(OC)c1OC [GSK327238] | 97.4
9 | C[C@@H](Oc1cc(-n2cnc3cc(-c4ccnc(NCCS(C)(=O)=O)c4)ccc32)sc1C(N)=O)c1ccccc1Cl [GSK907232] | 84
10 | CN1CCN(Cc2cccc(-c3ccc4c(Nc5ccc(Oc6ccccc6)cc5)ccnc4c3)c2)CC1 [GW578342] | 0
11 | Cc1ccc(S(=O)(=O)Nc2ccc(Nc3nccc(Nc4cccc5[nH]ncc45)n3)cc2)cc1 [GSK581271] | 5

test system: T2, ASK1; details: concentration: 1 μM, replicates: in singlicate; n = 1
T2 construct: gene MAP3K5

Row | Compound | %Inh [%]
12 | Cl.c1ccc(-c2ccc3c(Nc4ccc5[nH]ccc5c4)ccnc3c2)nc1 [GW440138] | 0
13 | Nc1n[nH]c2cnc(-c3ccccc3)cc12 [SB-642124] | 6
14 | CN(C)Cc1ccc(-c2ccc3c(Nc4ccc(Oc5ccccn5)cc4)ccnc3c2)o1 [GW567148] | 0
15 | CC(C)(C)c1ccc2nccc(Nc3cccc(O)c3)c2c1 [GW856795] | 0
16 | O=c1[nH]cc(-c2ccc(N3CCOCC3)cc2)c2sc(-c3cn[nH]c3)cc12 [GSK2276055] | 0
17 | O=C(Nc1n[nH]c2cc(-c3ccoc3)ccc12)C1CC1 [SB-738481] | 0
18 | CC(=O)N1CCN(c2ccc(Nc3nccc(-c4sc(C(C)C)nc4-c4cccc(NS(=O)(=O)c5cccc(Cl)c5)c4)n3)cn2)CC1 [GSK1660437] | 0
19 | COc1cc2c(cc1OCCN1CCNCC1)ncc1c3ccc(C#N)cc3[nH]c21 | 0
20 | CNC(=O)c1ccccc1Nc1nc(Nc2ccc(N3CCOCC3)cc2)ncc1Cl.Cl [GSK1576028] | 0
21 | Oc1cc(Nc2ccnc3cc(I)ccc23)ccc1F [GW552771] | 0
22 | COc1cccc(C2=C(Nc3ccc(Cl)c(C(=O)O)c3)C(=O)NC2=O)c1 [SB-390769] | 12
23 | O=C(Nc1cccc(-c2nn3ccccc3c2-c2ccnc(Nc3cccc(F)c3)n2)c1)c1c(F)ccc(F)c1Cl [GSK357952] | 1
24 | O=C(Nc1cccc(Oc2ccc3nc(NC(=O)C4CC4)cn3n2)c1)c1ccccc1C(F)(F)F | 0
25 | CSc1cccc2c(-c3ccncn3)c(-c3ccc(F)cc3)nn12 [GW514786] | 0
26 | Cn1cc(-c2[nH]c3cc(NC(=O)[C@H](N)C4CCCCC4)cc4c3c2C=NNC4=O)cn1 | 0
27 | COc1ccc(CNC(=O)NC2CCN(c3ccnc(Nc4ccc(F)cc4)n3)CC2)cc1 [GSK1379788] | 0
28 | COc1cccc(NC(=O)NC2CCN(c3ccnc(Nc4cc(OC)c(OC)c(OC)c4)n3)C2)c1 (stereo not shown) [GSK1379763] | 0
29 | O=C(Nc1n[nH]c2nc(-c3ccc(O)cc3)ccc12)C1CC1 [SB-710363] | 18
30 | CN1CCN(CCCNc2nccc(-c3c(-c4ccc(F)cc4)nn4cc(C(F)(F)F)ccc34)n2)CC1 [GW621581] | 6
31 | c1ccc(-c2n[nH]cc2Nc2ccnc3ccccc23)nc1 [GW694077] | 0
32 | CCc1ccc(-c2ccc3c(c2)-c2c(cnn2C)S(=O)(=O)N3C)cc1 | 0
33 | NCCCC(NC(=O)c1cc(Br)c(-c2ccnc3[nH]ccc23)s1)c1ccccc1.O=C(O)C(F)(F)F.O=C(O)C(F)(F)F (stereo not shown) [GSK1287544] | 0
34 | Nc1ncc(-c2cccnc2)c2scc(-c3ccc4c(c3)CCN4C(=O)Cc3ccccc3)c12 [GSK683281] | 22

From article PMC5540273 (PLoS ONE, 2017)
